PubChem BioAssay AID903 (National Center for Advancing Translational Sciences (NCATS), 2007)
Out of some 55,000 compounds screened, about 340 (0.62%) were called active. Another 3% or so got no clear call; they are omitted. Many of the other results were omitted from the sample, so actives are more common in it than they were. Values without a mark were called inactive. Calls follow the shape of the dose curve; as a rule, active = well fitted cell-killing curve with a large enough effect; inconclusive = small, poorly fitted or top-dose-only effect; inactive = no such curve, though single readings can be large or run the other way.

Assay: qHTS Screen for Compounds that Selectively Target Cancer Cells with p53 Mutations: Cytotoxicity of p53 Null Cells at the Permissive Temperature; also: nearly all actives have a fitted effect of over 55% in size;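 as to activity change, negative = cytotoxicity: 0% = DMSO only and -100% = full killing by 100 µM tamoxifen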
Details: H1299-neo p53 null cells, ATP luminescence, 24 h, 32C; series mostly up to 46.1 µM; activity change, negative = cytotoxicity: at the top concentration
Description: NIH Chemical Genomics Center [NCGC] NIH Molecular Libraries Screening Centers Network [MLSCN] MLSCN Grant: 1 X01 MH079844-01 Assay Submitter (PI): Dr. SUN, YI, University of Michigan NCGC Assay Overview: Synthetic Lethal Screen for Compounds to Kill Cancer Cells with p53 Mutation. Tumor suppressor gene p53 serves as a major cellular barrier against tumorigenesis. […] The goal of this screening is to identify small molecule probes that selectively kill cancer cells with mutations in p53. This screening was carried out using two lines of H1299 lung cancer cells. The H1299-p53 A138V line express a temperature sensitive p53 mutant (p53ts) in which the mutant p53 protein (A138V) is in the mutant confirmation when grown at 39C (the nonpermissive temperature) and in the wild type conformation when grown at 32C (the permissive temperature). A H1299-neo line (p53 null) grown at both 39C and 32C were used as counter-screens to filter out false positive associated with temperature shifting. The small molecular compounds that selectively target mutant p53-containing cancer cells were selected as candidate probes for further study. A cytotoxicity assay based on the measurement of ATP contents in cells was used in this screen. Concentration-responses of all the compounds in the library collection were determined in qHTS using the cell lines and temperature conditions as above.
NCGC Assay Protocol Summary: Both the H1299-p53A138V and H1299-neo cell lines were provided by Dr.Yi Sun, a PI at the University Michigan. The cells were maintained and cultured at 37C. The resuspended frozen cells were used to plate the cells in the 1536-well assay plates at a density of 600 cells per well in 5 ul medium. The assay plates with the cells were incubated at 37C for 16 to 30 hours before the experiments. The library compounds in DMSO solution were added to the cells in assay plates and incubated 24 hours at 39C (for mutant p53 conformation) or 32C (for normal p53 conformation as control). An ATP_lite assay kit (PerkinElmer) was used to determine the cell viability. Tomaxifen (100uM) was used as the positive control for cell killing. Data were normalized to the controls for basal activity (DMSO only) and 100% killing (100uM tamoxifen). AC50 values were determined from concentration-response data modeled with the standard Hill equation. P53 assay protocol: 1. Reagent; 5 uL H1299-p53A138V or H1299-neo cell cells/well 2. Time; overnight; 37C incubation 3. Compounds; 23 nL; 5.9 nM to 46 uM 4. Controls; 23 nL; Tamoxifen 100 uM 5. Time; 24 hr; 32C incubation 6. Reagent; 3 uL; ATP_Lite reagent 7. Time; 20 min; Room Temperature 8. Detection; Luminescence; Viewlux plate reader Keywords: p53, synthetic lethal, cancer, cell viability, cytotoxicity, H1299 cell line, luminescence, MLSMR, MLSCN, NIH Roadmap, qHTS, NCGC
Potency is read from the fitted curve at half-maximal effect.

Structure (SMILES)	Potency	activity change, negative = cytotoxicity
CCCCOc1ccc(C(=O)N2CC(=O)Nc3ccc(Br)cc3C2c2ccc(F)cc2)cc1 (stereo not given)		38.6%
Cn1cc(/C=C/c2nc3ccccc3c(=O)n2-c2ccccc2)c2ccccc21		-4.84%
CC(C)(C)c1ccc(S(=O)(=O)Nc2ccc(O)c(Sc3nc4ccccc4s3)c2)cc1		42.8%
CC(C)Oc1ccc(NC(=O)c2cc3ccccc3o2)cc1	10 µM (active)	
Cc1ccc(Cn2c(C)c3cnn(CC(=O)N4CCC5(CC4)OCCO5)c(=O)c3c2C)cc1		15%
